# Screens as filed in PubChem.
# An excerpt weighted towards active compounds, which were near 2.9% of everything screened.
# Bim-Mcl-1 – inhibitors of Bim-Mcl-1 interaction, human; Bead-based flow cytometry, Bim peptide-Mcl-1 binding; 190,000 compounds, 0.1% hits; Q07820; AID 1009; inhibition, % at 10 µM; in the data active = inhibition above about 40%;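 also: 0% = no compound tracer wells and 100% = peptide blocker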
# Target sequence (Q07820 whole entry, looked up): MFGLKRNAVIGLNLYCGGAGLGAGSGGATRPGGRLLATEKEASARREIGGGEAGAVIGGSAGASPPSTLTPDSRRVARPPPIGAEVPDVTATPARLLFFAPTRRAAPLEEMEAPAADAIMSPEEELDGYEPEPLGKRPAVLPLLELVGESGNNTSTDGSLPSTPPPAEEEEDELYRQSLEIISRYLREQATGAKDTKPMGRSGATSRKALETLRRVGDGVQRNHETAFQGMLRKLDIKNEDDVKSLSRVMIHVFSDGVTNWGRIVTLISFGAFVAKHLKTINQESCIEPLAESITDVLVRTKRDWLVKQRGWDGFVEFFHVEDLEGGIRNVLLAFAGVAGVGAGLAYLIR
# Hck Nef HTS – blocks Nef-activated human Hck kinase | P08631 | Recombinant Hck-YEEI plus Nef, Z-Lyte FRET kinase assay | inhibition, % at 20 µM | 220,000 compounds, 0.68% hits | AID 463187;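 active = Hck-Nef kinase inhibition above about 50%, limit read from the data; inactive = inhibition below that limit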;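 also: 0% = DMSO with Hck plus Nef and 100% = Hck alone without Nef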
# 14-3-3 Bad PPI – disrupts binding of bovine 14-3-3 zeta to phospho-Bad peptide; TR-FRET 14-3-3zeta/Dy647-pBad peptide displacement, 1 h; inhibition, % at 21.7 µM; 220,000 compounds, 0.71% hits; P63103;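 active = inhibition above about 70%, limit read from the data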;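 also: 0% = full 14-3-3 plus peptide FRET controls and 100% = background without 14-3-3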
# Target sequence (P63103 whole entry, looked up): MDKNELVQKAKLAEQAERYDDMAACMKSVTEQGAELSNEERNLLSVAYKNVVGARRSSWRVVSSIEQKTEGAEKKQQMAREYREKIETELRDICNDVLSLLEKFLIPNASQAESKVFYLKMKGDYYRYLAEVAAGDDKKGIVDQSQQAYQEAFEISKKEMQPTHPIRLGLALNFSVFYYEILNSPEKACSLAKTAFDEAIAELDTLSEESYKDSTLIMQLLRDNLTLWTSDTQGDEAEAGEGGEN
# Pf gamet viab – inhibitors of late stage P. falciparum gametocyte viability; P. falciparum stage V gametocytes, ATP luminescence, 24 h; 150,000 compounds, 0.065% hits; inhibition, % at 10.9 µM;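 active = inhibition above the mean plus 3 SD of compounds within the control limits, set per campaign, cut at about 38% in these data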;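 also: 0% = DMSO wells and 100% = medium only without gametocytes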
# Mcl1 Noxa PPI – disrupts binding of human Mcl-1 to Noxa peptide; 220,000 compounds, 1.5% hits; Q07820; inhibition, % at 21.7 µM; TR-FRET Mcl-1/Noxa peptide binding, 2 h;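 active = compounds that cut the protein-peptide binding signal by more than 50% relative to plate controls in a single-dose test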;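 also: His-tagged Mcl-1 with rhodamine Noxa BH3 peptide and terbium anti-His antibody; 0% = Mcl-1 plus Noxa peptide wells and 100% = peptide-only wells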
# Mcl1 Bid PPI – disrupts binding of human Mcl-1 to Bid peptide; Q07820; TR-FRET Mcl-1/Bid-Dy647 peptide binding, 1536-well; 220,000 compounds, 0.97% hits; inhibition, % at 21.7 µM;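 active = compounds that cut the binding signal by more than half at the single screening dose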;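 also: His-tagged Mcl-1 with europium anti-His antibody binding Bid BH3 peptide; 0% = Mcl-1 plus peptide wells and 100% = peptide-only wells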
# * = called active by the depositor; / = not tested or not shown; [ ] = dose if it differs, or a comment.
SMILES,Bim-Mcl-1,Hck Nef HTS,14-3-3 Bad PPI,Pf gamet viab,Mcl1 Noxa PPI,Mcl1 Bid PPI
COc1ccc(-c2coc3cc(O[C@@H]4O[C@H](CO)[C@@H](O)[C@H](O)[C@H]4O)c(OC)cc3c2=O)cc1,/,/,/,5,/,/
COc1cc(-c2noc(C)c2/C=C/c2cccc([N+](=O)[O-])c2)cc(OC)c1OC,/,/,/,3,/,/
Cc1ccc(-c2ccc(=O)n(CC(=O)NCCN3CCCCC3C)n2)cc1 (centres undefined),-3,1,6,/,-4,-14
Cc1ccc(-n2nnnc2C(Cl)(Cl)c2nnnn2-c2ccc(C)cc2)cc1,-9,-1,16,/,53*,-30
CCN(CC)c1ccc2ccc(=O)oc2c1,-3,114*,-5,/,-3,-8
COc1ccc(N2CCN(C(c3cccc(OC)c3OC)c3nnnn3C3CCCC3)CC2)cc1 (centres undefined),0,-22,77*,2,26,-27
CC(C)(C)C(=O)C(Cl)C(=O)Nc1ccccc1 (centres undefined),/,26,3,-17,36,16
COc1cccc(NC(=O)CN(C)CC(=O)NC(C)c2ccccc2)c1 (centres undefined),/,-4,0,-10,-8,3
Cc1ccc(C(=O)NC2(C(F)(F)F)N=C3SCCN3C2=O)cc1 (centres undefined),0,0,74*,14,-3,-23
CCN(C(=O)Nc1ccccc1OC)c1c(N)n(Cc2ccccc2)c(=O)[nH]c1=O,-2,5,-3,/,19,-18
COc1ccc(C(=O)N2CCN(Cc3cc(OC)c(O)c(OC)c3)CC2)cc1OC,0,1,27,/,24,58*
CCOC(=O)c1c(NC(=O)COc2cccc3c2CCN(CC)C3=O)sc2c1CCC2,-9,8,-10,5,0,-11
COc1ccccc1CNC(=O)CSCc1cnn(-c2ccccc2)c1-n1cccc1,0,-16,-8,-5,4,7
CCN1C(=O)C2C(c3cccc(F)c3)NC(CC)(C(=O)OC)C2C1=O (centres undefined),0,0,-6,-5,-15,-32
Cc1nn(CCCC(=O)NCc2ccc(F)cc2)c(C)c1[N+](=O)[O-],-5,1,-18,6,17,-19
COc1cccc(/C=C/C(=O)c2ccc(NC3=NCCCS3)cc2)c1,-25,5,3,5,57*,9
Cc1ccc(/C=C2\C(=O)Nc3ccccc32)o1,0,7,2,13,62*,-43
COC(=O)CCC(=O)OC1(C)C(=O)C2=CN(CC(C)C)C(c3ccc(OC)cc3)=CC2=C(Br)C1=O (centres undefined),/,13,0,/,17,-97
O=C(NN1CCOCC1)c1cccc(Br)c1,/,/,/,1,/,/
CC1(c2ccccc2)CC(C)(C)n2c(O)c(C3=NC(=S)NC3=O)c3cccc1c32 (centres undefined),/,39,11,-6,60*,22
COc1ccc(-c2cc(C(=O)NCC3CCCO3)c3cc(C)ccc3n2)cc1 (centres undefined),3,2,77*,-15,17,-17
N#CCn1cc(/C=N/NC(=O)c2cc3c(ccc4ccccc43)o2)c2ccccc21,/,26,4,-24,-14,-34
Cc1nc2ccccc2n1CC(=O)NC1CCCC1,-2,-25,71*,23,16,-8
C=CCn1c(=NC(=O)c2ccco2)sc2cc(C(=O)OCC)ccc21,-3,12,43,6,24,51*
O=C(NN1CCOCC1)c1cccc(COc2cccc(Br)c2)c1,0,3,93*,-18,3,-9
SMILES,Bim-Mcl-1,Hck Nef HTS,14-3-3 Bad PPI,Pf gamet viab,Mcl1 Noxa PPI,Mcl1 Bid PPI
Cc1ccc(N(C(=O)C2CCCC2)C2C=CS(=O)(=O)C2)cc1C (centres undefined),0,-1,-3,/,3,-15
COC(=O)/C=C1\OC(c2ccccc2)=CC1=O,-15,2,-6,/,66*,1
COc1ccccc1CN=Cc1[nH]c2ccc(Br)c(Cl)c2c1O,-6,1,-1,-9,0,-59
CN1C(=O)C(N=Nc2ccccc2C(=O)O)N(C)C1=S (centres undefined),-1,21,-19,-7,39,53*
Cc1ccc(-c2cccc(C3CC=CC4C3C(=O)N(Cc3ccccc3)C4c3cc(C)ccc3F)c2)cc1 (centres undefined),/,23,1,-7,9,-47
CCCCNC(=O)CCCCn1c(=S)[nH]c2c([nH]c3ccc(OC)cc32)c1=O,0,38,-1,15,38,-25
COC/C=C/C1=CC2=CC(=O)C(C)(OC(=O)c3cnc4ccccc4n3)C(=O)C2=CN1Cc1ccccc1 (centres undefined),/,16,-3,/,34,-44
C#CCOCCOCCOCCNc1nc(N2CCN(C(=O)[C@H](CCCCN)n3cc([C@@H](N)C(C)CC)nn3)CC2)nc(N2CCN(C(=O)[C@H](CCCCN)n3cc([C@@H](N)CO)nn3)CC2)n1 (some centres undefined),0,-3,65,/,35,88*
CCn1c(=N)c(S(=O)(=O)c2ccc(C)cc2)cc2c(=O)n3ccccc3nc21,5,14,-1,/,-3,-6
O=C1OC(c2ccccc2)=C/C1=C/N1CCCCC1,0,3,-11,/,14,86*
C/C(Cc1ccccc1)=N\NC(=O)CNC(=O)c1ccccc1,0,0,2,-12,18,9
Cc1ccc(-n2c(Cc3noc4ccccc34)n[nH]c2=S)cc1,-5,2,-3,-20,17,-51
COc1cc(/C=N/NC(=O)Cc2csc(N3CCOCC3)n2)cc(OC)c1O,3,35,2,/,58*,11
CC(NC(=O)COC(=O)Cc1ccccc1[N+](=O)[O-])c1ccccc1 (centres undefined),-6,-4,1,4,20,-16
CN(NC(=O)c1ccco1)c1nc2ccccc2nc1C(F)(F)F,-5,-1,-9,0,10,-17
Cc1ccc(C)c(NC(=O)CCC(=O)OC(C(=O)c2ccccc2)c2ccccc2)c1 (centres undefined),-3,0,5,/,-2,5
CSc1nc2nc(-c3ccccc3)cc(=O)n2[nH]1,5,0,79*,/,-9,-4
O=C(NNC(=S)Nc1ccc(F)c(Cl)c1)C1CC1,-4,4,-6,3,0,-14
Cc1ccc(NC(=S)N2CCN(S(=O)(=O)c3c(F)cccc3F)CC2)cc1C,0,30,-11,/,14,-28
CC(C(=O)O)N1C(=O)/C(=C/C=C/c2ccco2)SC1=S (centres undefined),-2,69*,/,/,/,/
COc1ccc(C(=O)CSc2nnc(CN3CCCC3)n2-c2ccc(F)cc2)c(OC)c1,-9,-1,-18,/,53*,-4
CC1CCN(C(c2nnnn2CCc2ccccc2)C(C)C)CC1 (centres undefined),-1,-9,3,31,11,26
O=C1CCCC2=C1C(c1ccc(O)c(O)c1)Nc1ccc3ncccc3c12 (centres undefined),5,34,-9,/,77*,-24
COc1cc(Nc2ncnc(N)n2)cc(OC)c1OC,/,48,-5,16,11,-13
CC(=O)c1c(C)[nH]c(C(=O)OCc2nnc(-c3ccccc3)o2)c1C,-2,2,1,27,-15,51*
Cc1ccc(C(=O)OC/C(O)=C(\C#N)c2nc3ccccc3[nH]2)cc1S(=O)(=O)N1CCOCC1,-2,5,-2,7,-18,-28
